According to PubChem BioAssay (NCI):
Compounds without any hit were thinned out: in the full panel of roughly 83,000, 20% have a hit.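 Cell lines were cultured in 96-well plates, exposed to a single compound concentration, and assessed for percent growth 48 hours later.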 Calls of active or inactive are those of the source. Rule for the calls: active = growth percent below 10; inactive = the rest.

Tests used:
Test in all cases: NCI-60 one-dose screen, 48 h (100 = growth as untreated, 0 = no growth, -100 = all killed)
NCI-H23 lung = conditions: 10 µM unless noted
NCI-H226 lung = conditions: 10 µM unless noted
NCI-H322M lung = conditions: 10 µM unless noted
HOP-62 NSCLC = conditions: 10 µM unless noted
NCI-H460 lung = conditions: 10 µM unless noted
HOP-92 NSCLC = conditions: 10 µM
A549/ATCC NSCLC = conditions: 10 µM unless noted
786-0 renal = conditions: 10 µM unless noted
COLO 205 colon = conditions: 10 µM unless noted
DU-145 prostate = conditions: 10 µM unless noted
K-562 leukemia = conditions: 10 µM unless noted
MALME-3M melanoma = conditions: 10 µM unless noted
MDA-MB-231 breast = conditions: 10 µM unless noted
RXF 393 renal = conditions: 10 µM unless noted
SF-268 CNS = conditions: 10 µM unless noted
SF-295 CNS = conditions: 10 µM unless noted
SF-539 CNS = conditions: 10 µM unless noted
UACC-257 melanoma = conditions: 10 µM unless noted
M14 melanoma = conditions: 10 µM unless noted

Measured: growth

C[C@@H](Nc1ncnc2ccc(-c3cnc(Cl)c(NS(C)(=O)=O)c3)cc12)c1ccccc1
inactive: NCI-H23 lung 55.7% | NCI-H226 lung 64.6% | NCI-H322M lung 68.2% | HOP-62 NSCLC 36.8% | NCI-H460 lung 60.5% | A549/ATCC NSCLC 54.2% | 786-0 renal 45.4% | COLO 205 colon 80.2% | DU-145 prostate 34.1% | K-562 leukemia 73.9% | MALME-3M melanoma 59.2% | MDA-MB-231 breast 49% | SF-268 CNS 42.5% | SF-295 CNS 46% | SF-539 CNS 44.5% | UACC-257 melanoma 60.9% | M14 melanoma 69.1%
active: HOP-92 NSCLC -1.13% | RXF 393 renal -17.5%

CN(C)CCNC(=O)c1ccc(-c2nc3ccc4[nH]ncc4c3c3c2COCC3)cc1
active: NCI-H23 lung -5.76% | NCI-H226 lung 9.31% | NCI-H322M lung 2.32% | HOP-62 NSCLC 5.23% | NCI-H460 lung 6.12% | HOP-92 NSCLC -24.1% | COLO 205 colon -52.3% | DU-145 prostate 4.89% | K-562 leukemia 8.14% | MALME-3M melanoma -24% | MDA-MB-231 breast -5.19% | SF-268 CNS -16.2% | SF-295 CNS 3.44% | SF-539 CNS -53%
inactive: A549/ATCC NSCLC 38.5% | 786-0 renal 22.6% | UACC-257 melanoma 22.1%

Oc1cccc2ccc(-c3nnc(SCc4ccc(O)c5ncccc45)n3-c3ccccc3)nc12
inactive: NCI-H23 lung 20.5% | NCI-H226 lung 39.5% | NCI-H322M lung 20.9% | HOP-62 NSCLC 16.5% | A549/ATCC NSCLC 15.4% | 786-0 renal 25.9% | COLO 205 colon 53.9% | DU-145 prostate 25.2% | K-562 leukemia 12.4% | MDA-MB-231 breast 29.7% | SF-268 CNS 22.8%
active: NCI-H460 lung 2.48% | HOP-92 NSCLC -0.323% | MALME-3M melanoma -3.5% | SF-295 CNS 2.95% | SF-539 CNS 4.73% | UACC-257 melanoma -2.75%

COc1cc(Cn2cc3c(c2)-c2onc(CN4CCOCC4)c2CC3)cc(OC)c1OC
inactive: NCI-H23 lung 94.6% | NCI-H226 lung 87.1% | NCI-H322M lung 100% | HOP-62 NSCLC 95.6% | NCI-H460 lung 111% | HOP-92 NSCLC 89.7% | A549/ATCC NSCLC 101% | 786-0 renal 100% | COLO 205 colon 114% | DU-145 prostate 113% | K-562 leukemia 72.5% | MALME-3M melanoma 91.8% | MDA-MB-231 breast 82.6% | SF-268 CNS 99.7% | SF-295 CNS 93% | SF-539 CNS 99.2% | UACC-257 melanoma 101%

Nc1nc(Nc2ccccc2SSc2ccccc2Nc2nc(N)nc(-c3ccc4ccccc4c3)n2)nc(-c2ccc3ccccc3c2)n1
active: A549/ATCC NSCLC 2.94%
inactive: NCI-H23 lung 49.9% | NCI-H226 lung 59% | NCI-H322M lung 91.7% | HOP-62 NSCLC 28.8% | NCI-H460 lung 61.1% | HOP-92 NSCLC 92.4% | 786-0 renal 82.6% | COLO 205 colon 106% | DU-145 prostate 60.7% | K-562 leukemia 69.7% | MALME-3M melanoma 93.1% | MDA-MB-231 breast 60.9% | RXF 393 renal 79.5% | SF-268 CNS 74.9% | SF-295 CNS 67.7% | SF-539 CNS 99% | UACC-257 melanoma 112% | M14 melanoma 95%

CCn1c2ccccc2c2cc(-n3nncc3-c3ccccc3)ccc21
active: NCI-H23 lung 7.25% | NCI-H460 lung 0.528% | COLO 205 colon -10.9% | SF-539 CNS -17.7%
inactive: NCI-H226 lung 47.8% | NCI-H322M lung 45.1% | HOP-62 NSCLC 66% | HOP-92 NSCLC 57.8% | A549/ATCC NSCLC 24.5% | 786-0 renal 31.6% | DU-145 prostate 13.3% | K-562 leukemia 10.3% | MALME-3M melanoma 56.3% | MDA-MB-231 breast 27.2% | SF-268 CNS 35.2% | SF-295 CNS 15.7% | UACC-257 melanoma 85.4%

C[C@@H](Nc1c(C#N)cnc2ccc(-c3cnc(Cl)c(NS(C)(=O)=O)c3)cc12)c1ccccc1
active: NCI-H23 lung 6.8% | NCI-H226 lung -3.88% | NCI-H460 lung 2.56% | HOP-92 NSCLC -14.5% | A549/ATCC NSCLC 4.78% | 786-0 renal 4.25% | DU-145 prostate 7.73% | MALME-3M melanoma -12.9% | RXF 393 renal -40.2% | SF-268 CNS -1.52% | SF-295 CNS -20.8% | SF-539 CNS -20.7% | M14 melanoma 4.3%
inactive: NCI-H322M lung 12.1% | HOP-62 NSCLC 11.6% | COLO 205 colon 16.5% | K-562 leukemia 15.3% | MDA-MB-231 breast 11.5% | UACC-257 melanoma 14.8%

Nc1ncc(-c2ccc3ncnc(N4CCc5cc(F)c(Cl)cc54)c3c2)cn1
active: HOP-92 NSCLC -10.9% | 786-0 renal 3.19% | MDA-MB-231 breast 0.108% | RXF 393 renal -47.5% | SF-539 CNS 8.74%
inactive: NCI-H23 lung 31.7% | NCI-H226 lung 20.7% | NCI-H322M lung 23% | HOP-62 NSCLC 19.6% | NCI-H460 lung 23% | A549/ATCC NSCLC 10.4% | COLO 205 colon 39.9% | DU-145 prostate 10.8% | K-562 leukemia 34.6% | MALME-3M melanoma 33.6% | SF-268 CNS 16.9% | SF-295 CNS 13.2% | UACC-257 melanoma 50.6% | M14 melanoma 33.8%

CNC(=O)c1cc(-n2ccc3cc(NC(=O)Nc4ccc(N5CCOCC5)c(C(F)(F)F)c4)ccc32)ccn1
inactive: NCI-H23 lung 50.4% | NCI-H226 lung 73.6% | NCI-H322M lung 75.5% | HOP-62 NSCLC 55.7% | NCI-H460 lung 34.3% | HOP-92 NSCLC 56% | A549/ATCC NSCLC 36.4% | 786-0 renal 13.6% | COLO 205 colon 26.4% | DU-145 prostate 54.9% | MALME-3M melanoma 82% | MDA-MB-231 breast 45.4% | SF-268 CNS 72.6% | SF-295 CNS 12.3% | SF-539 CNS 23.3% | UACC-257 melanoma 56.8% | M14 melanoma 23.6%
active: K-562 leukemia 4.09% | RXF 393 renal -27.5%

N#Cc1c(-c2cccs2)cc(-c2cnccn2)nc1SCC(=O)c1ccc(F)cc1
inactive: NCI-H23 lung 90.6% | NCI-H226 lung 89.3% | NCI-H322M lung 97.8% | HOP-62 NSCLC 76.4% | NCI-H460 lung 103% | HOP-92 NSCLC 76% | A549/ATCC NSCLC 86.6% | 786-0 renal 88.6% | COLO 205 colon 105% | DU-145 prostate 79.5% | K-562 leukemia 87.2% | MALME-3M melanoma 101% | MDA-MB-231 breast 68.7% | RXF 393 renal 62.2% | SF-268 CNS 84.7% | SF-295 CNS 93.6% | SF-539 CNS 76.9% | UACC-257 melanoma 109% | M14 melanoma 116%

Nn1c(N/N=C/c2nc3ccccc3s2)n[nH]c1=S
inactive: NCI-H23 lung 91.8% | NCI-H226 lung 104% | NCI-H322M lung 109% | HOP-62 NSCLC 74.8% | NCI-H460 lung 110% | HOP-92 NSCLC 98.7% | A549/ATCC NSCLC 95.3% | 786-0 renal 96.1% | COLO 205 colon 115% | DU-145 prostate 97.5% | K-562 leukemia 108% | MALME-3M melanoma 109% | MDA-MB-231 breast 88.2% | RXF 393 renal 83.9% | SF-268 CNS 93.2% | SF-295 CNS 105% | SF-539 CNS 103% | UACC-257 melanoma 109% | M14 melanoma 111%

O=C1[C@H]2Cc3c([nH]c4ccccc34)[C@@H](c3ccc(Br)cc3)N2C(=O)CN1C1CCN(CC2CCCCC2)CC1
active: NCI-H23 lung -81.3% | NCI-H226 lung -3.54% | NCI-H460 lung -85.7% | HOP-92 NSCLC -59.4% | A549/ATCC NSCLC -77.3% | 786-0 renal -94.6% | COLO 205 colon -90.6% | DU-145 prostate -49.7% | K-562 leukemia -63.7% | MALME-3M melanoma -82.3% | MDA-MB-231 breast -94.8% | RXF 393 renal -96% | SF-295 CNS -61.5% | SF-539 CNS -89.3% | UACC-257 melanoma -60.2% | M14 melanoma -77.2%
inactive: NCI-H322M lung 16.2% | HOP-62 NSCLC 10.8% | SF-268 CNS 22.2%

O=C(NNc1nc2cc(F)c(F)cc2n2cccc12)c1cnccn1
inactive: NCI-H23 lung 34.5% | NCI-H226 lung 45.1% | NCI-H322M lung 35% | HOP-62 NSCLC 24.8% | HOP-92 NSCLC 36.4% | A549/ATCC NSCLC 24.1% | 786-0 renal 30.6% | COLO 205 colon 11.9% | DU-145 prostate 32.7% | K-562 leukemia 15.5% | MALME-3M melanoma 49.7% | MDA-MB-231 breast 44% | SF-268 CNS 32.5% | SF-295 CNS 11.1% | SF-539 CNS 19.9% | UACC-257 melanoma 17.5%
active: NCI-H460 lung 7.99%

CCCCCc1ccc(S(=O)(=O)Nc2cc(-c3csc(NC(=O)CN4CCN(CCO)CC4)n3)ccc2OC)cc1
inactive: NCI-H23 lung 71.3% | NCI-H226 lung 82.9% | NCI-H322M lung 52.3% | HOP-62 NSCLC 78.7% | HOP-92 NSCLC 46.8% | A549/ATCC NSCLC 43.4% | DU-145 prostate 49.1% | MDA-MB-231 breast 12.6% | SF-268 CNS 59.8%
active: NCI-H460 lung -14% | 786-0 renal -51.5% | COLO 205 colon -21.4% | K-562 leukemia 2.84% | MALME-3M melanoma -80.9% | SF-295 CNS -23.1% | SF-539 CNS -69.2% | UACC-257 melanoma -31.4%

CC1(C)CC[C@]2(C(=O)O)CC[C@]3(C)C(=CC[C@@H]4[C@@]5(C)CC/C(=N\OCCC#N)C(C)(C)[C@@H]5CC[C@]43C)[C@@H]2C1
inactive: NCI-H23 lung 98% | NCI-H226 lung 98% | NCI-H322M lung 111% | HOP-62 NSCLC 79.2% | NCI-H460 lung 93.7% | HOP-92 NSCLC 123% | A549/ATCC NSCLC 93.7% | 786-0 renal 80.8% | COLO 205 colon 111% | DU-145 prostate 91.8% | K-562 leukemia 109% | MALME-3M melanoma 117% | MDA-MB-231 breast 93% | RXF 393 renal 66.6% | SF-268 CNS 84.6% | SF-295 CNS 102% | SF-539 CNS 99.2% | UACC-257 melanoma 108% | M14 melanoma 98.2%

COc1cc(-c2ccc3ncnc(NCc4ccccc4)c3c2)cnc1OC
active: HOP-92 NSCLC 5.49% | RXF 393 renal -18.3%
inactive: NCI-H23 lung 67% | NCI-H226 lung 68.3% | NCI-H322M lung 26.3% | HOP-62 NSCLC 36.2% | NCI-H460 lung 69.1% | A549/ATCC NSCLC 38.6% | 786-0 renal 44.8% | COLO 205 colon 87.6% | DU-145 prostate 24.3% | K-562 leukemia 85.2% | MALME-3M melanoma 94.9% | MDA-MB-231 breast 41.5% | SF-268 CNS 46.5% | SF-295 CNS 55.1% | SF-539 CNS 48.7% | UACC-257 melanoma 75.7% | M14 melanoma 86.2%
